Screens as filed in PubChem.
Pol eta inh – inhibitors of human DNA polymerase eta; Q9Y253; hit rate 1.2% among 390,000; recombinant Pol eta, fluorescent DNA replication assay; Potency, µM (series often up to 114 µM), most hits filed as inhibitors
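Fluorescent replication assay: 50 nM final substrate added after a 15 min room-temperature compound preincubation with 10 nM enzyme. Signal taken at 0 min and again at 10 min.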
FEN1 inh – human FEN1 inhibition | Recombinant FEN1 flap cleavage, fluorescence, 15 min | hit rate 0.35% among 390,000 | AID 588795 | Potency, µM (titrated, usually from 114 µM), hits mostly inhibitors; note: nearly all actives have a fitted effect of over 65% in size
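Potency values derive from four-parameter Hill fits of normalized qHTS data. The reaction used 10 nM FEN1 preincubated 15 min at room temperature with compound, then 50 nM DNA substrate, read at 0 and 15 min.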
POLK inh – DNA polymerase kappa (human) inhibition | Q9UBT6 | purified Pol kappa, fluorescent DNA synthesis assay, 10 min | Potency, µM (series often up to 107 µM), actives largely listed as inhibitors | hit rate 0.53% among 400,000
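10 nM Pol kappa preincubated 15 min at room temperature with compounds, then reaction started with substrate at 50 nM final. Fluorescence read kinetically at 0 and 10 min; buffer-only wells served as negative control.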
WRN helicase inh – inhibitors of human WRN helicase. AID 651768. Potency, µM (titrated, usually from 114 µM), usual class: inhibitors. WRN helicase unwinding, fluorescent forked duplex, kinetic. hit rate 0.46% among 360,000; note: nearly all actives have a fitted effect of over 55% in size
Target sequence (Q14191 whole entry, looked up): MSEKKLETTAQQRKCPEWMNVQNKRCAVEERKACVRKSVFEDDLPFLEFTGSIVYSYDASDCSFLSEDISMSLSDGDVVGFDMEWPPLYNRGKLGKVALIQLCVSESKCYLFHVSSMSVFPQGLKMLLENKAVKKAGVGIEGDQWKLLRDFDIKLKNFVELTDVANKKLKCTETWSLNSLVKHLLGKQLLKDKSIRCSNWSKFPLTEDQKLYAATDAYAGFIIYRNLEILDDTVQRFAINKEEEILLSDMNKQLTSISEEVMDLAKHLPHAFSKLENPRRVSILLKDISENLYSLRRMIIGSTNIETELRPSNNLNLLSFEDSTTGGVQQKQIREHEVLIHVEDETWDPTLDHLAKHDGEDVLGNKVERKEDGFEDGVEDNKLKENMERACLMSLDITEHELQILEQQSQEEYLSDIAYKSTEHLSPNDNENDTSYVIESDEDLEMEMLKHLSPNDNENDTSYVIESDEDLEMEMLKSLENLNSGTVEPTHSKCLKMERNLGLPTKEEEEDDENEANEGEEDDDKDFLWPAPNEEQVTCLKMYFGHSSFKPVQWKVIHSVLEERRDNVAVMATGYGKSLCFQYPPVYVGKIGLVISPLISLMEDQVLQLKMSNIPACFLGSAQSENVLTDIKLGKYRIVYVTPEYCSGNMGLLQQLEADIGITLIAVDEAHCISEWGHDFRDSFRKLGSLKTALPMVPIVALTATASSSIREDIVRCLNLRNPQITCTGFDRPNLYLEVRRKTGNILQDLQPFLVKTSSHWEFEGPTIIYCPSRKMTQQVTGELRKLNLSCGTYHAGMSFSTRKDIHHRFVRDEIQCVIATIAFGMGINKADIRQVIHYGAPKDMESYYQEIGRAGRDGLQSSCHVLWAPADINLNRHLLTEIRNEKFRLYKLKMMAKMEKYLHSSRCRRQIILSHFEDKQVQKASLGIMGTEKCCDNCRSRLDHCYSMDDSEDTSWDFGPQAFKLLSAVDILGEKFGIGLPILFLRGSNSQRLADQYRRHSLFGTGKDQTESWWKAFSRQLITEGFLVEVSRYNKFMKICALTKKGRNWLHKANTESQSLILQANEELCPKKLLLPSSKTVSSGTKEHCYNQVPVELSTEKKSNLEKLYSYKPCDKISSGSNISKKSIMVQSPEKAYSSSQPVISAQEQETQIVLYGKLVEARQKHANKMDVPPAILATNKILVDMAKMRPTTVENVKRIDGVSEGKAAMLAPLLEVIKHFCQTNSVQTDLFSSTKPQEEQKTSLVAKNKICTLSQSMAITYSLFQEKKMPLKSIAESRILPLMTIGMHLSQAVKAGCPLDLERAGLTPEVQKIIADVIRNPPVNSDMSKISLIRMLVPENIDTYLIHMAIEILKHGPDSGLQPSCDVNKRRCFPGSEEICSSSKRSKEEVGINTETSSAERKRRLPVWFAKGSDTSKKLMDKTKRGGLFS
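Kinetic fluorescence helicase assay: unwinding of a quenched forked DNA duplex (100 nM final) with 2 mM ATP final raises red fluorescence (525/598 nm). Compounds sat 15 min at room temperature with 20 nM WRN beforehand.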
Pol iota inh – blocks human DNA polymerase iota activity; Pol iota fluorescent replication assay, 10 min; hit rate 1% among 390,000; Potency, µM (top dose mostly 115 µM), usual class: inhibitors; Q9UNA4
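Fluorescent replication assay read twice, at 0 min and 10 min after adding 50 nM (final) substrate. Enzyme (10 nM) and compounds were first incubated 15 min at room temperature; enzyme-free buffer wells were negative controls.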
POLB inh – inhibitors of human DNA polymerase beta; Potency, µM (titrated, usually from 114 µM), most hits filed as inhibitors; Pol beta primer extension/strand displacement, fluorescence kinetic; P06746; hit rate 1.3% among 340,000
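Enzyme-only controls used 10 nM Pol beta; buffer lacking enzyme served as negative control. Compound preincubated 15 min, then 50 nM substrate added; 0 and 10 min reads at room temperature.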
A number is an active result; n = inactive; u = inconclusive; x = not tested or not shown; ! = repeats disagree; [ ] = dose if it differs, or a comment. Only some compounds are listed: those with a hit (about 2.4% of all), similar ones and a draw of the others. Calls come from the whole dose curve; as a rule, active = well fitted curve in the direction sought with a large enough effect; inconclusive = small, poorly fitted or top-dose-only effect, or another doubt; inactive = no such curve, though single readings can be large; an effect the other way counts as inactive or inconclusive.

SMILES	Pol eta inh	FEN1 inh	POLK inh	WRN helicase inh	Pol iota inh	POLB inh
COc1ccc(N2C(=O)NC(=O)/C(=C\c3cn(CC(=O)N4CCOCC4)c4ccccc34)C2=O)c(OC)c1	n	u	n	n	13µM	n
Cc1cccc2c1=NC(=O)/C(=C/c1c(O)[nH]c(=O)[nH]c1=O)C=2	n	n	n	50.1µM	n	n
CC(C)n1c(O)c(C2c3cc(Cl)ccc3Oc3[nH]c(=O)n(C(C)C)c(=O)c32)c(=O)[nH]c1=O (centres undefined)	u	n	n	35.5µM	15.8µM	n
C=C1C2[C@H](OC(C)=O)[C@@H]3CC(=O)[C@]4(C)OC[C@@]3(C)[C@@]4(O)[C@@H](OC(C)=O)[C@H](OC(C)=O)[C@@]2(COC(=O)c2ccccc2)[C@@H](OC(C)=O)C[C@@H]1O (some centres undefined)	n	n	n	n	n	n
C=CCn1c(O)c(C=NCCCOc2ccc(CC)cc2)c(=O)[nH]c1=S	n	n	n	u	u	u
COc1ccc(C(=O)C2CCCN(Cc3cnc(C)s3)C2)cc1OC (centres undefined)	n	n	n	n	n	u
COc1cccc2c1C(=O)c1c(O)c3c(c(O)c1C2=O)C[C@@](O)(C(=O)CO)C[C@@H]3O[C@H]1C[C@H](N)[C@H](OC2CCCCO2)[C@H](C)O1 (some centres undefined)	x	18µM	10µM	x	u	x
COc1ccc(CN2Cc3cc(N4CCOCC4)ccc3-n3nncc3C2)cc1	x	x	x	n	x	x
CCOC(=O)/C(=N\Nc1ccccc1)N1CC1	n	n	n	n	n	n
COc1ccc(N2C(=O)NC(=O)/C(=C/c3ccc(N4CCOCC4)cc3)C2=O)cc1	x	x	x	x	x	n
COC(=O)c1ccc(-n2c(C)nc3ccccc3c2=O)cc1	n	n	n	n	n	u
CCCCCn1c(N)c(C(=O)NCc2cccs2)c2nc3ccccc3nc21	n	n	n	n	22µM	n
CN(C)C1C(=O)C(C(N)=O)C(=O)C2(O)C(=O)C3C(=O)c4c(O)cccc4C(C)(O)C3C(O)C12 (centres undefined)	x	x	2.8µM	x	x	x
O=C(c1ccc(CS(=O)(=O)c2ccccc2)o1)N1CCC2(CC1)OCCO2	89µM	n	n	n[11.6 µM]	u	u
S=C(c1ccc(Cl)cc1)N1CCOCC1	n	n	n	n	n	n
O=C1NC(=O)N(Cc2ccco2)C(=O)/C1=C/c1ccc(-c2cccc([N+](=O)[O-])c2)o1	8.9µM	u	22µM	22µM	7.9µM	18µM
CCC1(C)OC(c2ccccc2)=C/C(=C/C=C2C(=O)NC(=O)NC2=O)O1 (centres undefined)	n	n	n	u	28.2µM	u
O=c1c(O)c(-c2ccc(O)c(O)c2)oc2c(O)c(O)cc(O)c12	x	x	1.1µM	x	x	x
Cc1cc(C(C#N)c2ccc(Cl)cc2)c(Cl)cc1NC(=O)c1cc(I)cc(I)c1O (centres undefined)	50.1µM	28.2µM	u	n	u	x
Cc1cc(/C=C/c2cccc3sc(C)[n+](CCCCI)c23)ccc1N(CCCl)CCCl	x	u	56.2µM	x	79.4µM	x
CCOc1ccc(NC(=O)C2C(C(=O)O)C3(Cl)C(Cl)=C(Cl)C2(Cl)C3(Cl)Cl)cc1 (centres undefined)	n	n	n	n	n	n
O=C(CNS(=O)(=O)c1ccc(Br)s1)N1CCC2(CC1)OCCO2	n	n	n	n	n	n
CN(C)C1C(=O)C(C(N)=O)=C(O)[C@@]2(O)C(=O)C3=C(O)c4c(O)cccc4[C@](C)(O)C3C(O)C12 (some centres undefined)	x	x	2.8µM	x	x	x
O=C1NC(=O)C(=Cc2ccc(N3CCN(C(=O)c4ccccc4)CC3)c([N+](=O)[O-])c2)C(=O)N1	n	n	n	u	n	n
O=C(Cc1ccccc1)Oc1ccccc1N1C(=O)CCC1=O	n	n	n	n	n	n
SMILES	Pol eta inh	FEN1 inh	POLK inh	WRN helicase inh	Pol iota inh	POLB inh
COCCNC(=O)Cn1cc(/C=C2\C(=O)NC(=O)N(c3ccccc3F)C2=O)c2ccccc21	n	n	n	n	20µM	n
CN(CC(=O)NC(=O)NCc1ccco1)CC(=O)Nc1ccccc1Cl	u	n	u	n[11.6 µM]	50µM	n
COCCNC(=O)Cn1cc(/C=C2\C(=O)NC(=O)N(c3cccc(C)c3C)C2=O)c2ccccc21	n	n	n	u	n	n
O=C(Nc1cc(C(F)(F)F)cc(C(F)(F)F)c1)c1cccn(Cc2ccccc2Cl)c1=O	n	n	n	x	n	n
S=c1[nH]c2cc(Br)cnc2[nH]1	n	n	n	u	n	n
O=[N+]([O-])/C=C/c1c(Cl)cccc1Cl	n	n	n	32µM	n	x
O=C(c1ccc2nc(-c3ccco3)c(-c3ccco3)nc2c1)N1CCC2(CC1)OCCO2	15.8µM	n	u	u	u	20µM
O=C(OCc1ccc(Cl)c(Cl)c1)c1ccccn1	n	n	n	n	n	n
Cc1ccc(NP(=O)(Oc2ccccc2F)Oc2ccccc2F)cc1C	n	n	u	n	89.1µM	n
COc1ccccc1N1C(=O)NC(=O)/C(=C/c2ccc3c4c(cccc24)CC3)C1=O	u	n	n	u	n	n
CCCCC/C=C\C/C=C\C/C=C\C/C=C\CCCC(=O)O	x	x	12.6µM!	x	x	x
NC(Cc1cc(O)c(O)cc1O)C(=O)O (centres undefined)	0.28µM	3.2µM	0.67µM	x	0.4µM	0.11µM
CNC(=O)Oc1cccc2c1OC(C)(C)O2	n	n	n	n	n	x
C=CCN1C(=O)/C(=C/c2ccc(N3CCOCC3)o2)C(=O)NC1=S	n	n	n	n	u	u
COc1ccc(C(=O)Nc2ccccc2C(=O)NC(C(=O)NCc2ccco2)C(C)C)cc1 (centres undefined)	8.91µM	n	n	n	n	n
CCCCn1c(=O)c(C(=O)NCc2ccccc2OC)c(O)c2ccccc21	n	n	n	n	n	n
O=C(Nc1cccc(C(=O)Nc2cc(C(=O)Nc3ccc([S+](=O)([O-])[O-])c4cc([S+](=O)([O-])[O-])cc(SOOO)c34)ccc2F)c1)Nc1cccc(C(=O)Nc2cc(C(=O)Nc3ccc([S+](=O)([O-])[O-])c4cc([S+](=O)([O-])[O-])cc([S+](=O)([O-])[O-])c34)ccc2F)c1	x	x	0.0597µM	x	x	x
CC(C)(C)c1csc(NC(=O)Nc2ccccc2)n1	n	n	n	n	n	u
Fc1ccc2c(c1)nnn2C1CCN(Cc2nnnn2C2CCCCC2)CC1	n	n	n	n	n	n
O=S(=O)(O)c1cc(N=C=S)ccc1/C=C/c1ccc(N=C=S)cc1S(=O)(=O)O	x	x	35µM	x	x	x
COc1cccc(C2(O)CCN(Cc3ccncc3)CC2)c1	n	n	n	n	n	n
COc1ccc(/C=C2/C(=O)NC(=S)N(C3CC3)C2=O)cc1CN1C(=O)c2ccccc2C1=O	u	n	n	14µM	u	n
CN1CCC2(CC1)C(C#N)=C(N)NC(S)=C2C#N	n	n	n	56.2µM!	n	u
CC/C(=N\Nc1ccccc1)c1c(O)n(-c2ccccc2)c(=O)[nH]c1=O	n	n	n	n	n	n
